Measured values: the supplement of paper PMC13380429

System: Vero E6 infected with SARS-CoV-2
Assay: inhibition of SARS-CoV-2 cytopathic effect; higher = more antiviral protection, active = above 15
Conditions: 48 h

Measured: inhibition of SARS-CoV-2 cytopathic effect

[N-]=[N+]=CC(=O)CC[C@H](N)C(=O)O [6-diazo-5-oxo-L-norleucine]
inactive: 1 nM 0.69% | 8.33 nM 0.78% | 100 nM 0.86% | 833.33 nM 0.6% | 10000 nM -0.69%

CC(CN(C)C)CN1c2ccccc2CCc2ccccc21 (stereo not given) [trimipramine]
inactive: 1 nM -3.96% | 8.33 nM -0.87% | 100 nM -0.5% | 833.33 nM -2.02% | 10000 nM -3.88%

CCCCC(=O)OCC(=O)[C@]1(O)Cc2c(O)c3c(c(O)c2[C@@H](O[C@H]2C[C@H](NC(=O)C(F)(F)F)[C@H](O)[C@H](C)O2)C1)C(=O)c1c(OC)cccc1C3=O [valrubicin]
inactive: 1 nM -0.61% | 8.33 nM 0.16% | 100 nM -0.18% | 833.33 nM 0.06% | 10000 nM -1.25%

O=C1COc2c(CCNCCN(C(=O)CCNCCc3ccc(Cl)c(Cl)c3)C3CCCCC3)ccc(O)c2N1
inactive: 1 nM -5.28% | 8.33 nM -4.67% | 100 nM -5.93% | 833.33 nM -1.32% | 10000 nM -3.71%

Cc1c(N)c(=O)n(-c2ccccc2)n1C [ampyrone]
inactive: 1 nM -3.22% | 8.33 nM -2.95% | 100 nM -3.07% | 833.33 nM -2.31% | 10000 nM -1.12%

CC(C)CN(C[C@@H](O)[C@H](Cc1ccccc1)NC(=O)O[C@H]1CO[C@H]2OCC[C@H]21)S(=O)(=O)c1ccc(N)cc1 [darunavir]
inactive: 1 nM -2.41% | 8.33 nM -2.86% | 100 nM -0.7% | 833.33 nM 0.44% | 10000 nM -1.15%
